Assay outcomes as filed in PubChem BioAssay.
CYP2C19 inhib: blockers of cytochrome P450 2C19 activity – biochemical, luminescence, ADME assay, primary screen; P33261; CYP2C19 Supersomes, luciferin-H EGE luminescence, 30 min; inhibition, % at 5 µM; actives 21% (n = 96,000);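 active = CYP2C19 inhibition above a set limit at 5 µM in the primary screen, cut at about 50% in these data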;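 note: plate controls were negative control wells for no effect and 2.5 mM tranylcypromine positive control for full effect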
CYP2C9 act: human CYP2C9 activators, primary screen, biochemical, luminescence; activation factor at 5 µM; recombinant CYP2C9, luciferin-H conversion; hits give high values; factor 1 = untreated enzyme, 0 = blocked; AID 1024, 2008; actives 1.4% (n = 96,000); Cytochrome P450 2C9 (Homo sapiens), P11712;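 active = activation factor of 2 or more for CYP2C9 at a 5 µM dose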;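 note: 0 = sulfaphenazole-blocked wells and 1 = vehicle-only wells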
Target sequence (P11712 whole entry, looked up): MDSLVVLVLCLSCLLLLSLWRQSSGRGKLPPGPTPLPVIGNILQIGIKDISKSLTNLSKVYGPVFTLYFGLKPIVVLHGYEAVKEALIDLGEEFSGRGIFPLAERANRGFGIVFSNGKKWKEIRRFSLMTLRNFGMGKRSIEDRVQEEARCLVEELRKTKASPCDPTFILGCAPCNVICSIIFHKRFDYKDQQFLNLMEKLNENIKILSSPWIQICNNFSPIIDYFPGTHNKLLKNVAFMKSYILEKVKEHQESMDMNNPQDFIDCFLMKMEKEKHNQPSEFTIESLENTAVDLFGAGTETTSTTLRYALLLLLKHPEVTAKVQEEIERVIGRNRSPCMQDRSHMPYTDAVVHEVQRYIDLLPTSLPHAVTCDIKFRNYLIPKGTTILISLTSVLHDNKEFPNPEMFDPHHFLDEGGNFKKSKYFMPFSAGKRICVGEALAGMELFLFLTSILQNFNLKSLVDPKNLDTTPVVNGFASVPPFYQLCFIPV
Cav3 T inh: Cav3.2 calcium influx blockers – cell-based, Fluo-4 calcium fluorescence, FDSS, MLSMR library, primary screen | Cav3.2-expressing cells; hits give low values | B-score at 10 µM | actives 4% (n = 100,000) | AID 449739, 2010;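 active = single-dose well whose peak fluorescence ratio is a statistical outlier from its plate by either plate-standardised score or position-corrected B-score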
CYP2C9 inhib: blockers of cytochrome P450 2C9 activity – biochemical, luminescence, ADME assay, primary screen | CYP2C9 Supersomes, luciferin-H conversion | actives 20% (n = 96,000) | AID 777, 2007 | inhibition, % at 5 µM | P11712;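 active = blocking of liver enzyme CYP2C9 beyond about 50% at 5 µM, limit read from the data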
CYP2C19 activ: human CYP2C19 activators, primary screen, biochemical, luminescence. Cytochrome P450 2C19 (Homo sapiens), P33261. recombinant CYP2C19, luciferin-H EGE luminescence; hits give high values; 0 = fully inhibited enzyme, 1 = untreated enzyme. 96,000 tested, under 10 active. activation factor at 5 µM;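 active = activation factor of at least 2 at 5 µM in the primary screen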;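 note: 0 = wells with 2.5 mM tranylcypromine and 1 = vehicle-only wells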
Starred values were filed as active, the others as inactive; . = not tested or not shown. Compounds with a hit are over-represented: about 27% of the library has one in this group of screens.

SMILES | CYP2C19 inhib | CYP2C9 act | Cav3 T inh | CYP2C9 inhib | CYP2C19 activ
O=C1CCCc2nn(-c3ccccc3)c(-c3ccncc3)c21 | 7 | 0.8 | -0.0041 | 18 | 0.9
O=C(c1sc2ccccc2c1Cl)N(Cc1cccs1)C1CCS(=O)(=O)C1 (stereo not given) | 45 | 0.5 | -7.8* | 53* | 0.5
O=C(Cc1ccccc1)NCC1COc2ccccc2O1 (stereo not given) | . | . | -1.6 | . | .
O=C(Nc1ccc2c(c1)OCO2)C(c1ccc(Cl)cc1)N1CCN(C(=O)c2ccco2)CC1 (stereo not given) | 75* | 0.1 | -4.3* | 95* | 0.3
CCOC(=O)CC1=C(C(=O)OCC)C(c2ccc(C)o2)C(C#N)=C(N)O1 (stereo not given) | 94* | 0.7 | 0.94 | 31 | 0.1
O=C(Nc1ccc2c(c1)OCO2)C1CC(c2ccccc2Cl)=NO1 (stereo not given) | 94* | 1.8 | -0.76 | -75 | 0.1
Cc1ccc(-c2nc(CS(=O)CC(=O)NCc3ccc(Cl)cc3)c(C)o2)cc1 (stereo not given) | 30 | 0.7 | -6* | 32 | 0.7
Cc1ccc(CNC(=O)C2CC(c3ccccc3F)=NO2)cc1 (stereo not given) | . | . | -2.1 | . | .
CN1CCN(C2=C(Cl)C(=O)N(c3cccc(Cl)c3)C2=O)CC1 | 15 | 0.9 | -1.1 | 11 | 0.8
CCOC(=O)Cc1csc(NC(=O)CCCCCN2C(=O)c3cccc4cccc(c34)C2=O)n1 | . | . | 1.2 | . | .
Cc1ccc2c(c1)c1c(n2CC(O)CNC(C)(C)C)CCCC1 (stereo not given) | 28 | 1 | -1.4 | -1 | 0.7
N#CC1=C(N)Oc2n[nH]c(-c3ccc(F)cc3)c2C1c1cccnc1 (stereo not given) | 70* | 0.5 | 1.3 | 55* | 0.3
COc1ccc(C(CCN2CCCC(C)C2)c2c(OC)cc(OC)c3c2OC(=O)CC3c2cc(OC)c(OC)c(OC)c2)cc1 (stereo not given) | . | . | -0.98 | . | .
COc1cc(NS(=O)(=O)c2ccc(NC(=O)COc3ccccc3C)cc2)nc(OC)n1 | 20 | 0.1 | 1 | 91* | 0.8
NC(=O)[C@H]1CC2(CC(c3cccc(NC(=O)COc4ccc(Cl)cc4)c3)=NO2)CN1C(=O)Cc1ccc([N+](=O)[O-])cc1 (stereo not given in full) | . | . | -0.41 | . | .
O=C(NCCCN1CCOCC1)c1cc(-c2ccc3c(c2)OCO3)nc2ccccc12 | 12 | 0.5 | 0.039 | 54* | 0.9
CC1CCCC(C)N1C(=O)CSc1nnc(CSc2ncccn2)n1C (stereo not given) | 0 | 1.1 | 0.85 | -8 | 1
CSc1cccc(NC(=O)CN(c2ccc(C)cc2C)S(C)(=O)=O)c1 | 95* | 0.4 | -7.9* | 62* | 0.1
COc1ccc(C2CC(c3ccc(Cl)cc3)n3nc(N)nc3N2)cc1 (stereo not given) | 38 | 1 | 1.4 | -4 | 0.6
CSc1nc(NC(C)=O)nc(C)c1Br | . | . | 1.3 | . | .
CCc1nnc(NC(=O)CSc2nnc(-c3ccccc3O)n2-c2ccc(C)cc2)s1 | -7 | 1.1 | 0.18 | -14 | 1.1
CCOc1cc(/C=C(/C#N)C(=O)Nc2ccc(O)cc2)cc(Br)c1O | 61* | 0.1 | -7.9* | 94* | 0.4
CC1CN(S(=O)(=O)c2cccc(-c3csc(-c4ccccc4)n3)c2)CC(C)O1 (stereo not given) | 20 | 0.4 | -1.1 | 58* | 0.8
O=C(NC1CCCCCC1)c1ccc(CN2CCOCC2)cc1 | 6 | 0.9 | . | 12 | 0.9
O=C(OCc1nc2ccccc2[nH]1)C12CC3CC(CC(C3)C1)C2 | 28 | 0.8 | -6.7* | 18 | 0.7
SMILES | CYP2C19 inhib | CYP2C9 act | Cav3 T inh | CYP2C9 inhib | CYP2C19 activ
O=C(NC1CC1)c1cc(Cl)ccc1[N+](=O)[O-] | 1 | 1 | -0.19 | -4 | 1
Cc1c(NC(=O)OCCSc2nc(N(C)C)nc(N(C)C)n2)sc(=S)n1C | 14 | 0.9 | -0.33 | 5 | 0.9
Cc1ccc(C(=O)COC(=O)C2CC(=O)N(c3nc(-c4ccccc4)cs3)C2)cc1C (stereo not given) | 13 | 0.1 | -1.3 | 90* | 0.9
O=C(CN1CCC(O)(c2ccc3c(c2)OCO3)CC1)N1CCOCC1 | -4 | 1.7 | 1 | -72 | 1
O=C(CCc1ccc(S(=O)(=O)NCCc2ccccc2)cc1)N1CCN(Cc2ccc3c(c2)OCO3)CC1 | 53* | 0.6 | -3.8 | 43 | 0.5
CCOc1ccc2[nH]c(=O)c(CN(Cc3nnnn3Cc3ccco3)C3CCCCC3)cc2c1 | 70* | 0.8 | -0.048 | 25 | 0.3
O=C(Nc1ccccc1-c1ccccc1)c1cccc([N+](=O)[O-])c1 | 91* | 0.6 | -1.6 | 42 | 0.1
COCCCn1c(C)nc2c(c1=O)c1nc3ccccc3nc1n2CCc1ccccc1 | 29 | 0.2 | -1.1 | 80* | 0.7
C#CCOCCOCCOCCNc1nc(N2CCN(C(=O)[C@H](CCCCN)n3cc(C(N)CO)nn3)CC2)nc(N2CCN(C(=O)[C@H](CCC(=O)O)n3cc(C(N)Cc4ccc(O)cc4)nn3)CC2)n1 (stereo not given in full) | . | . | -0.2 | . | .
COc1ccc(C(C(=O)NC(C)(C)C)N(Cc2ccco2)C(=O)CCC(=O)Nc2cc(C)on2)cc1 (stereo not given) | 38 | 0.3 | 0.29 | 69* | 0.6
COc1cc(-c2nnc(CSc3nc4ccccc4s3)o2)cc(OC)c1OC | 53* | 0.3 | -1.8 | 65* | 0.5
O=S(=O)(NC1=NCCCCC1)c1cccs1 | 2 | 1.1 | -0.11 | -14 | 1
O=C(CCn1nnc(-c2cccs2)n1)NC1CCCCC1 | 76* | 1.3 | 0.65 | -32 | 0.2
O=C(CSc1nc2ccccc2c(=O)n1Cc1ccco1)NCc1ccccc1 | . | . | -0.055 | . | .
Nc1nc(N)nc(-c2ccccc2O)n1 | 0 | 1 | -0.09 | 5 | 1
O=C(NCCCn1ccnc1)c1cn(-c2ccccc2)nc1-c1ccc(F)cc1 | 96* | 0 | 0.21 | 100* | 0
COc1ccccc1N1CCN(CC(=O)Nc2cc(F)ccc2C)CC1 | 33 | 0.6 | -3.7 | 38 | 0.7
COc1cc(OC)cc(C(=O)Nc2ccc(-n3cnnn3)c(C)c2)c1 | 83* | 0.1 | 0.0053 | 92* | 0.2
CSc1cccc(NS(=O)(=O)c2ccc3c(c2)oc(=O)n3C)c1 | 97* | 0.5 | -1.6 | 53* | 0
C=CCn1c(CCC(=O)O)ccc1-c1ccccc1 | 39 | 0.3 | -0.96 | 70* | 0.6
O=C(c1ccccc1NS(=O)(=O)c1ccc2c(c1)OCCO2)N1CCOCC1 | . | . | 2.6 | . | .
C=CCSC1=C(C#N)C(c2ccccc2OC)CC(=O)N1 (stereo not given) | 47 | 0.8 | 1.1 | 24 | 0.5
C/C=C\C=C/C(=O)Nc1cccc(C2=NOC3(C2)C[C@H](C(N)=O)N(C(=O)Cc2ccc([N+](=O)[O-])cc2)C3)c1 (stereo not given in full) | . | . | 0.14 | . | .
Cc1ccc(C)c(OCc2nc(-c3cccnc3)no2)c1 | 90* | 0.7 | -2.4 | 31 | 0.1
Cc1nc2sc(C(c3ccco3)N3CCN(c4ccccc4F)CC3)c(O)n2n1 (stereo not given) | 92* | 0.3 | -0.21 | 69* | 0.1
COc1ccc(C(=O)Nc2nc3nc(-c4ccccc4)cc(=O)n3[nH]2)cc1 | 5 | 0.7 | 0.38 | 33 | 1
COc1ccc(N2Cc3cccc(C(=O)N4CCN(C(=O)c5ccco5)CC4)c3C2=O)cc1 | 26 | 0.4 | 0.52 | 64* | 0.7
